The target in test [1] is Albumin (Bos taurus) (UniProt P02769). Briefly: bovine serum albumin binders on microarray, profiling panel, artefact control for SMM control protein annotation, biochemical, small-molecule microarray, Alexa647 label, 635/667 nm fluorescence (AID 1118).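 Also: score merges 667 nm emission intensity and signal-to-noise per printed compound spot.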 Conditions: BSA-A647 binding, fluorescence 635 nm, higher = more signal.
Test [2] can be described thus: small-molecule microarray binders of probe aXIP, primary screen, biochemical, NeuroSMM set, 635/667 nm fluorescence (AID 1119).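 Also: probe is the protein aXip251-270 applied at 1 µg/mL to compound-printed slides; binding of probe to printed compounds measured as 667 nm fluorescence plus signal to noise.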 The settings on record: higher = more signal, called active from +8 up or from −8 down.
The nature of test [3]: small-molecule binders of probe aNOTCH3, primary screen, biochemical, small-molecule microarray, 635/667 nm fluorescence (AID 1120).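 Also: probe is a biotin-tagged antibody raised against NOTCH3 rather than NOTCH3 protein; score merges spot fluorescence near 667 nm with spot signal to noise.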 The settings on record: higher = more signal.
Test [4] in a line: small-molecule binders of probe aNOTCH2, primary screen, biochemical, small-molecule microarray, 635/667 nm fluorescence (AID 1121).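 Also: score merges feature fluorescence read at 667 nm with its signal to noise.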 Conditions: higher = more signal.
In test [5] the target is Carbonic anhydrase 2 (Homo sapiens) (UniProt P00918). In words: CAII small-molecule binders, profiling panel, biochemical, small-molecule microarray, Alexa647-labelled CAII (AID 1122). The settings on record: CAII-A647 binding fluorescence, higher = more signal.
Test [6] can be described thus: COS7 lysate on small-molecule microarray, probe aHis, 635 nm (AID 1123).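 Also: z-score combines 667nm fluorescence intensity with signal-to-noise per printed compound spot.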 The settings on record: COS7 cell lysate, fluorescence, higher = more signal.
Test [7] can be described thus: compound binding in COS7 lysate, probe aLAP1, primary screen, cell lysate, small-molecule microarray (AID 1124).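 Also: lysate comes from COS7 cells expressing LAP1 and is applied at 0.3 µg/mL; score merges spot fluorescence near 667 nm with signal-to-noise over triplicate slides.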 Conditions: probe aLAP1, fluorescence, higher = more signal.
Test [8] concerns Sam68 (KHDRBS1). Briefly: Sam68 small-molecule binders, primary screen, biochemical, small-molecule microarray, 635 nm fluorescence (AID 1125).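 Also: score merges 667 nm channel intensity with signal to noise over triplicate slides.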 The settings on record: small-molecule microarray binding, higher = more signal.
In test [9] the test system is Chordin-like protein 2 (CHRDL2). Briefly: CHRDL2 small-molecule binders, primary screen, biochemical, small-molecule microarray, 635 nm fluorescence (AID 1126).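 Also: printed compound slides probed with Chrdl2 protein at 4 µg/mL for 1 h at 4 C; score merges 667 nm emission intensity with signal to noise over three replicate slides.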 Conditions: small-molecule microarray binding, fluorescence 635 nm; higher = more signal.
Test [10] concerns the target Concanavalin-A (Canavalia ensiformis) (UniProt P02866). Briefly: ConA small-molecule binders, primary screen, artefact control for SMM control protein annotation, biochemical, small-molecule microarray, Alexa647 label, 635 nm (AID 1127).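 Also: z combines 667 nm emission intensity with signal-to-noise across three replicate slides.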 Conditions: ConA-A647 binding fluorescence, higher = more signal.

Structures are written as SMILES. Calls of active or inactive are those of the source.

Chain of Albumin (Bos taurus) (P02769 whole entry, looked up): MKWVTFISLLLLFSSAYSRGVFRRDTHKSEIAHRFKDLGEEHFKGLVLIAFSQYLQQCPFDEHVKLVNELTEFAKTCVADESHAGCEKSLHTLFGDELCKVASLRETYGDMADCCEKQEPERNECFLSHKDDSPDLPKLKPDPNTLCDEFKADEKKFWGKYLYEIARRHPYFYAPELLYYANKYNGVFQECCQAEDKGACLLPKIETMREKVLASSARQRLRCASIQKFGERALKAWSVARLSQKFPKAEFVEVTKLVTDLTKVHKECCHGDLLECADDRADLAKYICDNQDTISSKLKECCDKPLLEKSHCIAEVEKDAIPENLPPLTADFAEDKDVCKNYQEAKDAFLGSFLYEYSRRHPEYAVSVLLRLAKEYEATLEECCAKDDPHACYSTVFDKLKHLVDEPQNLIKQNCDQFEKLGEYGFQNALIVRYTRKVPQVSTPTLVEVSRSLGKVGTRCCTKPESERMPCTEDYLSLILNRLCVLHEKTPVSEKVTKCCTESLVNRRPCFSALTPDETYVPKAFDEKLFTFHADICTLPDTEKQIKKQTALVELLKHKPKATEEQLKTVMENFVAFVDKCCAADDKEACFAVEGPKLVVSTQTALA
Chain of Concanavalin-A (Canavalia ensiformis) (P02866 whole entry, looked up): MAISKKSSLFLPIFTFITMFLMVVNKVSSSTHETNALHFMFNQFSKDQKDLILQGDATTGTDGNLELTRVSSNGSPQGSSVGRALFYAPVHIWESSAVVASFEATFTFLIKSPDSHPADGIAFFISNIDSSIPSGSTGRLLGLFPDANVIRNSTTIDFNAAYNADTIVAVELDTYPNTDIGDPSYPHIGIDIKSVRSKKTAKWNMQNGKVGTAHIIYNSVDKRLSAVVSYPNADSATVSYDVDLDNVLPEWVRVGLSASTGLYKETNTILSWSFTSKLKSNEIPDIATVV

`COCCOC(=O)N1C(=O)[C@@]2(c3cc(C#CC4(O)CCCCCC4)ccc31)[C@H](C(=O)NC[C@H](O)c1ccccc1)[C@H]1C(=O)O[C@H](c3ccccc3)[C@H](c3ccccc3)N1[C@@H]2c1ccc(O)cc1`: the composite z-score was 0.456 in [1]; -0.0362 in test [3]; -0.0846 in test [4]; 0.618 in [5]; 1.51 in [6]; 1.42 in test [7]. In addition, the composite z-score in test [8] was 1.16; in test [9] it was -0.112; in test [10], 1.09. In addition, in [2], the composite Z-score was -0.275 (inactive).

Consider `NC(=O)NCC#Cc1ccc2c(c1)[C@]1(C(=O)N2)[C@H](C(=O)N2CCCCCCC2)[C@H]2C(=O)O[C@H](c3ccccc3)[C@H](c3ccccc3)N2[C@@H]1c1ccc(O)cc1`, for which the composite z-score was found to be 0.408 in test [1]; 1.38 in test [3]; 0.796 in test [4]; 0.341 in [5]; 1.2 in test [6]; 0.624 in [7]. The composite z-score in test [8] was determined as 1.07; in [9], 1.2; in [10], 1.09. Moreover, the composite Z-score in test [2] is -0.573 (inactive).

Take `C=CCC(OC(C)=O)[C@@H]1[C@@H](N(Cc2ccc(-c3ccccc3)cc2)C(=O)c2ccc(-c3ccccc3)cc2)c2cc(OCCCO)ccc2N1C(=O)c1ccc2ccccc2n1` (stereo not given in full): the composite z-score in test [1] was -0.211; in test [3], 0.195; in test [4] it was -0.12; in test [5] it was -0.0785; in [6], -0.137; in [7], 0.504. For the same molecule, the composite z-score in test [8] was 0.504; in test [9], 0.169; in test [10], -0.309. The composite Z-score in test [2] was -0.314 (inactive).

With `COCCOC(=O)N1C(=O)[C@@]2(c3cc(C#Cc4ccc(OC)cc4)ccc31)[C@H](C(=O)Nc1nc3ccccc3s1)[C@H]1C(=O)O[C@H](c3ccccc3)[C@H](c3ccccc3)N1[C@@H]2c1ccccc1OCCO`, the composite z-score in test [1] is 0.545; in [3], 0.124; in [4] it was 0.159; in test [5] it was 0.547; in [6] it was 0.874; in test [7], 0.304. The composite z-score in [8] came to 0.997; in test [9], 0.649; in [10], 1.11. For the same molecule, the composite Z-score in test [2] is -0.331 (inactive).

`C/C=C/CN(C(=O)C#Cc1ccccc1)[C@H](CO[Si](C)(C)C(C)(C)C)c1ccccc1`: the composite z-score in test [1] is -0.907; in [3] it was -0.384; in test [4] it was -0.22; in [5] it was 0.599; in [6] it was 0.043; in test [7], -0.155. Moreover, the composite z-score in test [8] was 0.248; in test [9], -0.553; in test [10] it was -1.17. Besides, the composite Z-score in test [2] was -0.357 (inactive).

In the case of `CC(C)C[C@H]1NC(=O)[C@H](Cc2ccccc2)NC(=O)[C@@]23C(=O)N[C@@H](Cc4ccccc4)C2[C@H](C)[C@@]2(C)O[C@H]2C3/C=C/C/C=C\CNC1=O` (stereo not given in full), the composite z-score is -0.235 in test [1]; -0.0077 in test [3]; -0.153 in [4]; 0.535 in [5]; 1.14 in test [6]; 0.495 in test [7]. The results for the composite z-score in test [8], in test [9] and in test [10] were 1.3, 0.937 and 0.738, respectively. In addition, the composite Z-score in [2] is 0.63 (inactive).

With `CCCCC(O)C1C=CC2C(=O)N(C)C(=O)C2N1Nc1ccccc1` (stereo not given), the composite z-score in test [1] is 0.555; in [3], 0.138; in test [4] it was -0.0708; in [5], 0.72; in test [6] it was 2.06; in test [7], 0.182. Also, the composite z-score is 1.29 in test [8], -0.107 in test [9] and 0.31 in test [10]. For the same molecule, in [2], the composite Z-score was 0.267 (inactive).

As for `CC(C)CNC(=O)[C@@H]1c2ccccc2C(=O)N(C(C)C)[C@H]1c1ccc(CO)cc1`, the composite z-score in [1] was 0.121; in test [3] it was -0.153; in test [4], -0.0454; in test [5] it was 0.757; in test [6] it was 0.435; in [7] it was 1.25. In addition, the figures for the composite z-score in test [8], in test [9] and in [10] were -0.463, 0.0021 and -1.56, respectively. For the same molecule, the composite Z-score in [2] is 0.337 (inactive).

For the molecule `C=CC[C@@]1(C(=O)O)N=C(c2ccc(OCCCO)cc2)O[C@@H]1c1ccccc1CN=[N+]=[N-]`, the composite z-score in test [1] is 0.557; in test [3] it was 0.0991; in test [4], -0.147; in test [5], 0.596; in test [6], 1.9; in test [7], 0.0424. Besides, the composite z-score in test [8] came out at 0.826; in [9] it was 0.439; in test [10] it was 1.05. Further, the composite Z-score in test [2] is -0.632 (inactive).

With `CCOC(=O)C1=CCC(c2cc3ccccc3[nH]2)N(S(=O)(=O)c2ccccc2[N+](=O)[O-])C1` (stereo not given), the composite z-score in test [1] was 0.476; in [3], 0.051; in test [4], -0.188; in test [5], 0.674; in test [6] it was 2.37; in test [7], 0.375. In addition, the figures for the composite z-score in [8], in [9] and in [10] were 0.644, 0.0846 and 0.558, respectively. In addition, in test [2], the composite Z-score is 4.63 (inactive).

Take `C=CCN1C(=O)[C@]2(O[C@H](CCn3cc([C@H](O)c4ccccc4)nn3)[C@@H]([Si](C)(C)c3ccc(OC)cc3)[C@@H]2C)c2cc(N3C(=O)c4cccc5cccc3c45)ccc21`: the composite z-score is 0.626 in test [1]; -0.141 in test [3]; -0.126 in test [4]; 0.522 in test [5]; 0.515 in [6]; 0.389 in test [7]. Also, the composite z-score in test [8] was 0.598; in [9], -0.693; in [10], 0.471. Further, in test [2], the composite Z-score was 0.783 (inactive).

As for `COC(=O)[C@@]1(Cc2ccc(OC)cc2)[C@@H]2[C@@H](CC(=O)[C@H]2CC(=O)C(=O)N2CCCC2)CN1C(=O)c1ccccc1`, the composite z-score in test [1] was found to be 0.979; in [3] it was 1.75; in test [4], 1; in test [5], 0.856; in test [6], 3.45; in test [7] it was 0.921. Also, the composite z-score in test [8] is 1.09; in test [9] it was 0.251; in [10] it was 1.18. Besides, the composite Z-score in [2] is -0.766 (inactive).

`COc1ccc([Si](C)(C)[C@H]2[C@H](CC(=O)N3Cc4ccccc4C[C@H]3CO)O[C@@]3(C(=O)N(Cc4cccc(N5C(=O)c6cccc7cccc5c67)c4)c4ccccc43)[C@@H]2C)cc1`: the composite z-score was -0.0311 in test [1]; -0.332 in test [3]; -0.114 in [4]; 0.295 in test [5]; 1.32 in test [6]; 0.271 in [7]. Besides, the composite z-score in [8] turned out to be 1.15; in test [9], 1.33; in test [10], 0.872. In addition, the composite Z-score in test [2] is 0.285 (inactive).

The values are drawn from PubChem BioAssay.
